This is an account of results in PubChem BioAssay (NCI).

The nature of assay [1]: NCI Yeast Anticancer Drug Screen. Data for the rad50 strain (AID 155).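 Further: 0% = growth of vehicle-only cultures of the same strain.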 The note with it: S. cerevisiae rad50 strain growth inhibition, stronger effect = higher value. The method in brief:
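Genetically altered yeast (DNA repair pathway); compound treatment; growth inhibition vs vehicle ctrl.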

Assay [2] in a line: NCI Yeast Anticancer Drug Screen. Data for the mec2-1 strain (AID 157). The note with it: S. cerevisiae mec2-1 strain, stronger effect = higher value. An outline of the steps:
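Vehicle-treated cultures served as reference for growth inhibition of compound-exposed mec2-1 yeast.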

A short description of assay [3]: NCI Yeast Anticancer Drug Screen. Data for the sgs1 mgt1 strain (AID 161).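 Further: 0% = growth of cultures given vehicle only.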 The settings on record: S. cerevisiae sgs1 mgt1 strain, stronger effect = higher value. An outline of the steps: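 Read-out: growth inhibition vs vehicle controls. Cells: mutant yeast strain deficient in DNA damage repair.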
The nature of assay [4]: NCI Yeast Anticancer Drug Screen. Data for the cln2 rad14 strain (AID 165).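 Further: 0% = growth equal to vehicle treated cultures.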 The note with it: S. cerevisiae cln2 rad14 strain, stronger effect = higher value. The method in brief: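 Each compound was tested on cln2 rad14 yeast. Inhibition of growth was calculated against vehicle-exposed controls.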
The nature of assay [5]: NCI Yeast Anticancer Drug Screen. Data for the bub3 strain (AID 167). The note with it: S. cerevisiae bub3 mutant strain, stronger effect = higher value. The method in brief:
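Yeast carrying a defined mutation is treated with each compound, and growth is compared with that of vehicle-exposed cells to give inhibition.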

Assay [6] is described as follows: NCI Yeast Anticancer Drug Screen. Data for the mlh1 rad18 strain (AID 175). The settings on record: S. cerevisiae mlh1 rad18 strain growth inhibition, stronger effect = higher value. An outline of the steps:
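Vehicle-treated cultures served as the reference for growth inhibition in a yeast strain carrying DNA damage repair alterations exposed to each compound.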

Setting [7] is: at 5.0 µM (retest, dose inferred, filed as 0.5).
Where [8] appears, read: at 50.0 µM (retest, dose inferred, filed as 5.0).

Structures are written as SMILES. “And” between values parts separate entries of the source, which are not always exact repeats. Equal values may be shown once. This is part of a sample that, as a whole, favours compounds with a hit. Of some 79,000 tested, about 15% had one in any assay. A number with no mark means an inactive call. The source made the active and inactive calls. No stated cut-off is given here; in the data, active means growth inhibition above about 70%; inactive means the rest.

Regarding `CC1(C)OCC(COC(=O)C=[N+]=[N-])O1` (configuration not stated), the growth inhibition was 0% in assay [1] (setting [7]); -10% in assay [1] (setting [8]); 2.75% in assay [1] (at 50.0 µM); 0% in assay [2] (setting [7]); -7% in assay [2] (setting [8]); 0.75% in assay [2] (at 50.0 µM). For the same compound, the growth inhibition in assay [3] (setting [7]) is 11%; in assay [3] (setting [8]), -4%; in assay [3] (at 50.0 µM) it was -7.5%; in assay [4] (setting [7]), -3%; in assay [4] (setting [8]), -14%; in assay [4] (at 50.0 µM), -6.95%. Further, the growth inhibition in assay [5] (setting [7]) is 2%; in assay [5] (setting [8]), -3%; in assay [5] (at 50.0 µM), -2.25%; in assay [6] (setting [7]), -2%; in assay [6] (setting [8]), -14%; in assay [6] (at 50.0 µM), 42.5%.
Turning to `O=C1NC(=O)C([N+](=O)[O-])C(=O)N1`, the growth inhibition in assay [1] (setting [7]) is 0%; in assay [1] (setting [8]) it was -5%; in assay [1] (at 50.0 µM), 62.9%; in assay [2] (setting [7]), -14%; in assay [2] (setting [8]), -4%; in assay [2] (at 50.0 µM), 30.1%. Moreover, the growth inhibition in assay [3] (setting [7]) was 9%; in assay [3] (setting [8]), -8%; in assay [3] (at 50.0 µM) it was 34.5%; in assay [4] (setting [7]), 29%; in assay [4] (setting [8]), 39%; in assay [4] (at 50.0 µM), 48.5%. Also, the growth inhibition was 15% in assay [5] (setting [7]); 43% in assay [5] (setting [8]); 66.8% in assay [5] (at 50.0 µM); 10% in assay [6] (setting [7]); 16% in assay [6] (setting [8]); 18.8% in assay [6] (at 50.0 µM).
Turning to `CN(C)c1ccc(N=Cc2c([O-])ccc3ccccc23)cc1.[C-]#[O+].[C-]#[O+].[Ir]`, the growth inhibition in assay [1] (setting [7]) is 1%; in assay [1] (setting [8]), 1%; in assay [1] (at 50.0 µM), 83.4% (active); in assay [2] (setting [7]), 15%; in assay [2] (setting [8]), 15%; in assay [2] (at 50.0 µM), 60.4%. In addition, the growth inhibition in assay [3] (setting [7]) was -17%; in assay [3] (setting [8]) it was -17%; in assay [3] (at 50.0 µM), 78.3% (active); in assay [4] (setting [7]), 3%; in assay [4] (setting [8]), 3%; in assay [4] (at 50.0 µM) it was 77.1% (active). In addition, the growth inhibition was 2% in assay [5] (setting [7]); 2% in assay [5] (setting [8]); 82.5% (active) in assay [5] (at 50.0 µM); 9% in assay [6] (setting [7]); 9% in assay [6] (setting [8]); 71.1% (active) in assay [6] (at 50.0 µM).
Consider `[Se]c1ncnc2nc[nH]c12`, for which the growth inhibition was 21% in assay [1] (setting [7]); 57% in assay [1] (setting [8]); 57.9% in assay [1] (at 50.0 µM); 15% in assay [2] (setting [7]); 37% in assay [2] (setting [8]); 38.7% in assay [2] (at 50.0 µM). In addition, the growth inhibition is 13% in assay [3] (setting [7]); 41% in assay [3] (setting [8]); 37.9% in assay [3] (at 50.0 µM); 11% in assay [4] (setting [7]); 23% in assay [4] (setting [8]); 2.25% in assay [4] (at 50.0 µM). The growth inhibition was -2% in assay [5] (setting [7]); 60% in assay [5] (setting [8]); 39.2% in assay [5] (at 50.0 µM); 17% in assay [6] (setting [7]); 68% in assay [6] (setting [8]); 84.2% (active) in assay [6] (at 50.0 µM).
With `CCCCCCCCCCCCC(=O)[O][Hg][c]1ccccc1`, the growth inhibition was 99% (active) in assay [1] (setting [7]); 99% (active) in assay [1] (setting [8]); 99.2% (active) in assay [1] (at 50.0 µM); 100% (active) in assay [2] (setting [7]); 100% (active) in assay [2] (setting [8]); 99.5% (active) in assay [2] (at 50.0 µM). Further, the growth inhibition in assay [3] (setting [7]) was 100% (active); in assay [3] (setting [8]), 100% (active); in assay [3] (at 50.0 µM), 99.5% (active); in assay [4] (setting [7]) it was 99% (active); in assay [4] (setting [8]) it was 99% (active); in assay [4] (at 50.0 µM), 99.3% (active). Also, the growth inhibition was 99% (active) in assay [5] (setting [7]); 99% (active) in assay [5] (setting [8]); 100% (active) in assay [5] (at 50.0 µM); 99% (active) in assay [6] (setting [7]); 99% (active) in assay [6] (setting [8]); 99.5% (active) in assay [6] (at 50.0 µM).
Take `O=[As]c1ccc([N+](=O)[O-])cc1` (configuration not stated): the growth inhibition was 80% (active) in assay [1] (setting [7]); 100% (active) in assay [1] (setting [8]); 99.6% (active) in assay [1] (at 50.0 µM); 89% (active) in assay [2] (setting [7]); 100% (active) in assay [2] (setting [8]); 99.7% (active) in assay [2] (at 50.0 µM). For the same compound, the growth inhibition is 39% in assay [3] (setting [7]); 99% (active) in assay [3] (setting [8]); 99.7% (active) in assay [3] (at 50.0 µM); 58% in assay [4] (setting [7]); 98% (active) in assay [4] (setting [8]); 98.9% (active) in assay [4] (at 50.0 µM). Moreover, the growth inhibition in assay [5] (setting [7]) was 99% (active); in assay [5] (setting [8]) it was 100% (active); in assay [5] (at 50.0 µM), 99.3% (active); in assay [6] (setting [7]), 89% (active); in assay [6] (setting [8]) it was 99% (active); in assay [6] (at 50.0 µM) it was 99.5% (active).
As for `Oc1c(Cl)c(Cl)c(Cl)c(Cl)c1Cl`, the growth inhibition was 14% and 30% in assay [1] (setting [7]); 99% (active) and 100% (active) in assay [1] (setting [8]); 80.8% (active) and 99% (active) in assay [1] (at 50.0 µM); 16% and 23% in assay [2] (setting [7]); 100% (active) and 99% (active) in assay [2] (setting [8]); 99.8% (active) and 99% (active) in assay [2] (at 50.0 µM). Besides, the growth inhibition in assay [3] (setting [7]) was 13% and 39%; in assay [3] (setting [8]), 98% (active) and 99% (active); in assay [3] (at 50.0 µM), 97.5% (active) and 99.2% (active); in assay [4] (setting [7]), 15% and 30%; in assay [4] (setting [8]), 99% (active); in assay [4] (at 50.0 µM) it was 99% (active). Also, the growth inhibition was 5% and 13% in assay [5] (setting [7]); 99% (active) in assay [5] (setting [8]); 99.4% (active) and 99% (active) in assay [5] (at 50.0 µM); 21% and 40% in assay [6] (setting [7]); 99% (active) in assay [6] (setting [8]); 90% (active) and 99% (active) in assay [6] (at 50.0 µM).
As to `OC1CCCC[CH]1[Hg][Cl]` (configuration not stated), the growth inhibition in assay [1] (setting [7]) is 99% (active); in assay [1] (setting [8]), 99% (active); in assay [1] (at 50.0 µM), 99.3% (active); in assay [2] (setting [7]), 100% (active); in assay [2] (setting [8]), 100% (active); in assay [2] (at 50.0 µM) it was 99.7% (active). Besides, the growth inhibition was 100% (active) in assay [3] (setting [7]); 100% (active) in assay [3] (setting [8]); 49.2% in assay [3] (at 50.0 µM); 99% (active) in assay [4] (setting [7]); 99% (active) in assay [4] (setting [8]); 99.3% (active) in assay [4] (at 50.0 µM). Also, the growth inhibition is 100% (active) in assay [5] (setting [7]); 100% (active) in assay [5] (setting [8]); 99.3% (active) in assay [5] (at 50.0 µM); 100% (active) in assay [6] (setting [7]); 100% (active) in assay [6] (setting [8]); 99.5% (active) in assay [6] (at 50.0 µM).
In the case of `[Cl][Sn]1([c]2ccccc2)[O]CCNCC[O]1`, the growth inhibition in assay [1] (setting [7]) was 22%; in assay [1] (setting [8]) it was 97% (active); in assay [1] (at 50.0 µM), 88.1% (active); in assay [2] (setting [7]), 9%; in assay [2] (setting [8]) it was 99% (active); in assay [2] (at 50.0 µM), 91.2% (active). Further, the growth inhibition in assay [3] (setting [7]) was 12%; in assay [3] (setting [8]) it was 99% (active); in assay [3] (at 50.0 µM), 90.8% (active); in assay [4] (setting [7]) it was 6%; in assay [4] (setting [8]), 97% (active); in assay [4] (at 50.0 µM), 91.8% (active). Further, the growth inhibition is 9% in assay [5] (setting [7]); 98% (active) in assay [5] (setting [8]); 90% (active) in assay [5] (at 50.0 µM); 19% in assay [6] (setting [7]); 97% (active) in assay [6] (setting [8]); 91.8% (active) in assay [6] (at 50.0 µM).
